In the supplement of paper PMC6522484:
± gives the standard deviation of the averaged measurements.

Tests used:
DLD1 [1] = assay: cell viability (CellTiter-Glo) relative to plate median (fraction of plate median); higher = more viable cells; conditions: 5 µM; treatment time 24 h; reporter: 7TFP
In short: (§1)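 Values are well luminescence normalised to the plate median, from either a firefly luciferase or a CellTiterGlo readout on parallel plates. The cells, colorectal cancer lines stably transduced with lentiviral 7TFP or TCF4/Wnt firefly luciferase reporters, were treated with library compounds at a final 5 µM for 24 h. The mean of two independent replicates is listed.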

HCT116 = assay: as above; conditions: 5 µM; treatment time 24 h; reporter: TCF4/Wnt
In short: as §1

SW480 [2] = assay: as above; conditions: 5 µM; treatment time 24 h; reporter: 7TFP
In short: as §1

DLD1 [3] = assay: TCF/Wnt firefly luciferase reporter signal relative to plate median (fraction of plate median); higher = higher Wnt reporter signal; conditions: 5 µM; treatment time 24 h; reporter: 7TFP
In short: as §1

SW480 [4] = assay: as above; conditions: 5 µM; treatment time 24 h; reporter: 7TFP
In short: as §1

Structure (SMILES) | cell viability (DLD1 [1]) | cell viability (HCT116) | cell viability (SW480 [2]) | TCF/Wnt firefly luciferase reporter signal (DLD1 [3]) | TCF/Wnt firefly luciferase reporter signal (SW480 [4])
COc1cccc(OC)c1C(=O)N[C@@H]1C(=O)N2[C@@H]1SC(C)(C)[C@@H]2C(=O)O | 1.05 ± 0.071 | 1.17 ± 0.042 | 1.07 ± 0.035 | 1.14 ± 0.21 | 1.06 ± 0.16
CCC(=O)NCC[C@@H]1CCc2ccc3c(c21)CCO3 | 1.04 ± 0.021 | 1.15 ± 0.092 | 1.06 ± 0.028 | 0.827 ± 0.037 | 0.91 ± 0.023
CNC[C@H](O)c1cccc(O)c1 | 1.02 ± 0.033 | 1.09 ± 0.064 | 0.955 ± 0.062 | 1.02 ± 0.13 | 1.075 ± 0.0071
CCCCC(=O)O[C@H]1CC[C@H]2[C@@H]3CCc4cc(O)ccc4[C@H]3CC[C@]12C | 1.07 ± 0.042 | 1.01 ± 0.052 | 1 ± 0.036 | 0.956 ± 0.25 | 1.04 ± 0.11
CO[C@@]1(NC(=O)CSCC#N)C(=O)N2C(C(=O)O)=C(CSc3nnnn3C)CS[C@@H]21 | 0.998 ± 0.031 | 1.11 ± 0.057 | 0.9035 ± 0.0021 | 0.928 ± 0.023 | 1.02
CC1=C(/C=C/C(C)=C/C=C/C(C)=C/CO)C(C)(C)CCC1 | 0.974 ± 0.079 | 1.15 ± 0.042 | 1.04 ± 0.042 | 1.14 ± 0.042 | 1.04 ± 0.057
O=C1c2c(O)cccc2C([C@@H]2O[C@H](CO)[C@@H](O)[C@H](O)[C@H]2O)c2cc(CO)cc(O)c21 (stereo not given in full) | 1.05 ± 0.1 | 1.1 ± 0.078 | 1.015 ± 0.0071 | 1.2 ± 0.021 | 1.07 ± 0.05
O=c1cc(-c2ccc(O)cc2)oc2ccc(O)cc12 | 1.11 ± 0.11 | 1.1 ± 0.099 | 1.035 ± 0.0071 | 1.03 ± 0.11 | 1.125 ± 0.0071
c1ccc(-c2ccc(C(c3ccccc3)n3ccnc3)cc2)cc1 (stereo not given) | 1.03 ± 0.035 | 1.01 ± 0.026 | 0.965 ± 0.011 | 0.938 ± 0.016 | 0.923 ± 0.033
C[C@@H]1CC(=O)O[C@H](C)Cc2cc(O)cc(O)c2C(=O)O[C@H](C)CC(=O)O[C@H](C)Cc2cc(O)cc(O)c2C(=O)O[C@H](C)CC(=O)O1 | 0.982 ± 0.0014 | 0.997 ± 0.047 | 1.01 ± 0.026 | 1.05 ± 0.028 | 0.918 ± 0.042
CC(=O)O[C@H](CC(=O)[O-])C[N+](C)(C)C | 1.06 ± 0.05 | 0.958 ± 0.044 | 0.956 ± 0.043 | 0.94 ± 0.073 | 0.996 ± 0.0057
COc1cccc2c1C(=O)c1c(O)c3c(c(O)c1C2=O)C[C@@](O)(C(C)=O)C[C@@H]3O[C@H]1C[C@H](N)[C@H](O)[C@H](C)O1 | 0.958 ± 0.027 | 0.575 ± 0.037 | 1.03 ± 0.1 | 0.781 ± 0.21 | 0.564 ± 0.26
CN(CCOc1ccc(CC2SC(=O)NC2=O)cc1)c1ccccn1 (stereo not given) | 0.935 ± 0.03 | 0.894 ± 0.044 | 0.949 ± 0.04 | 0.899 ± 0.09 | 0.906 ± 0.15
C[C@]12C=CC(=O)C=C1CC[C@@H]1[C@@H]2[C@@H](O)C[C@@]2(C)[C@H]1CC[C@]2(O)C(=O)COP(=O)(O)O | 1.04 ± 0.021 | 1 | 0.943 ± 0.033 | 1.04 ± 0.14 | 1.06 ± 0.014
NS(=O)(=O)c1cc2c(cc1Cl)NC(C1CC3C=CC1C3)NS2(=O)=O (stereo not given) | 0.973 ± 0.052 | 0.962 ± 0.0071 | 0.983 ± 0.0042 | 1.1 ± 0.035 | 0.879 ± 0.04
CCOC(=O)C1=C[C@]2(CC)CCCN3CCc4c(n1c1ccccc41)[C@@H]32 | 0.916 ± 0.016 | 1.01 ± 0.088 | 0.995 ± 0.0071 | 1.02 ± 0.067 | 0.782 ± 0.079
CN(C)CCOC(c1ccc(Cl)cc1)c1ccccn1 (stereo not given) | 1.004 ± 0.0085 | 0.977 ± 0.033 | 0.916 ± 0.088 | 0.888 ± 0.0057 | 0.891 ± 0.12
O=C([O-])[C@H]1/C(=C/CO)O[C@@H]2CC(=O)N21.[Li+] | 1.045 ± 0.0071 | 1.04 ± 0.064 | 1.02 ± 0.049 | 1.04 ± 0.092 | 1.125 ± 0.0071
COc1cc2c(cc1OC)C1(O)C(=O)c3ccc(O)c(C(=O)O)c3OC1CO2 (stereo not given) | 1.05 ± 0.035 | 1.04 ± 0.059 | 1.08 ± 0.014 | 0.9145 ± 0.005 | 0.984 ± 0.14
